Source: PubChem (National Center for Advancing Translational Sciences (NCATS))
KB-V1 cytotox = qHTS assay for MDR1-selective chemotherapeutics: Primary screen using the drug-selected MDR subline cells KB-V1; actives 3.4% (n = 400,000); Potency, µM (titrated, usually from 46.1 µM), actives largely listed as cytotoxic; AID 1347076, 2019; KB-V1 MDR cells viability, CellTiter-Glo, 72 h; also: nearly all actives have a fitted effect of over 60% in size
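Readout: CellTiter-Glo luminescence, 10 min after addition. Cells: KB-V1 MDR subline, 72 h at 37 degrees C with compound. Analysis: corrected, normalized data fitted to concentration-effect curves.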
PINK1 expr mod = A Quantitative High throughput Screen to Identify Chemical Modulators of PINK1 Expression; PINK1 immunofluorescence, high-content cytometry, 24 h; Potency, µM (top dose mostly 76.6 µM), most hits filed as activators; actives 0.2% (n = 410,000); active = well fitted activation curve with a large enough effect; inconclusive = small, poorly fitted or top-dose-only effect; cell line not stated here; also: nearly all actives have a fitted effect of over 65% in size
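Readout is PINK1 immunofluorescence, quantified alongside mitochondrial, cell and nuclear markers by laser-scanning microplate cytometry. Cells from a stable line were exposed to compound titrations (5 concentrations) for 24 hours, with CCCP controls.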
MCF10A rereplic = A quantitative high throughput screen for small molecules that induce DNA re-replication in MCF 10a normal breast cells; Potency, µM (top dose mostly 46.1 µM), actives largely listed as activators; MCF 10A DNA re-replication, Hoechst nuclear intensity, 48 h; actives 2.9% (n = 350,000); also: nearly all actives have a fitted effect of over 50% in size
KB-3-1 cytotox = qHTS assay for MDR1-selective chemotherapeutics: Primary screen using the parental adenocarcinoma cell KB-3-1; KB-3-1 viability, CellTiter-Glo ATP luminescence, 72 h; Potency, µM (highest dose often 46.1 µM), actives largely listed as cytotoxic; actives 1.4% (n = 400,000); also: nearly all actives have a fitted effect of over 60% in size
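Parental KB-3-1 viability, qHTS format: 72 h compound exposure, 37 °C; CellTiter-Glo; media-only wells and DMSO plates as controls; concentration-effect fits on corrected data.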
SW480 rereplic = A quantitative high throughput screen for small molecules that induce DNA re-replication in SW480 colon adenocarcinoma cells | Potency, µM (doses to about 46.1 µM), hits mostly activators | actives 1.8% (n = 340,000) | SW480 DNA re-replication, Hoechst DNA content imaging, 48 h; also: nearly all actives have a fitted effect of over 55% in size
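Cells (250 per well) received 23 nL compound or DMSO by pin tool and were kept 48 hr at 37 C, 5% CO2. Nuclei were then stained with Hoechst for 40 min and scanned for DNA content.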
Large screens that a line does not name were inactive; ! = not confirmed by another sample. This is a sample that favours compounds with a hit; in the whole collection about 6.7% have one here. Unless noted, calls follow the shape of the dose curve; as a rule, active = well fitted curve in the direction sought with a large enough effect; inconclusive = small, poorly fitted or top-dose-only effect, or another doubt; inactive = no such curve, though single readings can be large; an effect the other way counts as inactive or inconclusive.

Cc1cccc(-c2c3c(=O)n(C)c(=O)n(C)c3cn2C(C)(C)C)c1	none
CCN1CCN(c2cccc(Nc3nn4c(=O)c5ccccc5nc4s3)c2)CC1	none (no result: PINK1 expr mod, MCF10A rereplic, SW480 rereplic)
CCNC(=S)NNC(=O)c1cc(-c2cccc(OCC)c2)nc2ccccc12	PINK1 expr mod inconclusive
COc1ccc(NC(=O)c2ccc(F)cc2)cc1S(=O)(=O)Nc1cc(C)ccc1Br	KB-V1 cytotox 4.6µM, PINK1 expr mod inconclusive, MCF10A rereplic 15µM, KB-3-1 cytotox inconclusive, SW480 rereplic inconclusive
Cc1ccc(-c2nn(-c3ccccc3)cc2/C=C(\C#N)C(=O)NCc2ccccc2)cc1	none
CC1(C(=O)NCc2ccccc2Br)CCN1C(=O)Cc1ccc(-c2ccccc2)cc1 (stereo not drawn)	KB-V1 cytotox inconclusive, KB-3-1 cytotox inconclusive (no result: MCF10A rereplic, SW480 rereplic)
COc1ccc(-c2cc(C(F)(F)F)nc(S(=O)(=O)CCC(=O)N3CCOCC3)n2)cc1	KB-V1 cytotox inconclusive, MCF10A rereplic 8.2µM, KB-3-1 cytotox inconclusive, SW480 rereplic inconclusive
COCCCNC(=O)C(C#N)c1nc2ccccc2nc1N1CCCC1 (stereo not drawn)	none
COc1ccc(CCN(C)CC(O)COc2ccc(C(C)=O)cc2OC)cc1OC (stereo not drawn)	none
COc1cc(Cl)c(CNC[C@H]2O[C@@H](n3cnc4c(N)ncnc43)[C@H](O)[C@@H]2O)c(Cl)c1O	MCF10A rereplic 7.31µM
CN(c1ccccc1)c1nc(C#N)nc(N2CCOCC2)n1	KB-V1 cytotox inconclusive (no result: MCF10A rereplic, SW480 rereplic)
CC1=CC(=O)c2ccccc2C1=O	none
O=C(CCN1CCCCC1=O)NC1CCCc2c1cnn2-c1ccccc1F (stereo not drawn)	none
Cn1c(-c2cccc(OCc3ccccc3)c2)nc2c1c(=O)[nH]c(=O)n2Cc1ccccc1	KB-V1 cytotox inconclusive, MCF10A rereplic inconclusive, KB-3-1 cytotox 15µM
O=C(COC(=O)CCC1CCCC1)Nc1ccc(Cl)cc1F	SW480 rereplic 23µM
COc1ccc(C(NC(=O)C(C)C)c2c(O)ccc3ccccc23)cc1 (stereo not drawn)	MCF10A rereplic 18µM, KB-3-1 cytotox inconclusive, SW480 rereplic inconclusive
Cc1ccc(Sc2ccc(N3CCCC(C(=O)Nc4ccc(Br)cc4)C3)nn2)cc1 (stereo not drawn)	none (no result: MCF10A rereplic, SW480 rereplic)
Cc1nn(C)cc1/C=N/NC(=S)Nc1ccccc1	KB-V1 cytotox inconclusive, SW480 rereplic 1.6µM
CCc1ccc2oc(-c3ccc(OC)cc3)cc(=Nc3cccc(C(=O)O)c3)c2c1	MCF10A rereplic 23.1µM
O=C1NC(Cc2ccccc2)C(=O)N1Cc1ccccc1 (stereo not drawn)	none
CCOC(=O)Cc1csc(/N=C/c2c(O)n(-c3ccc(C)c(C)c3)c(=O)c3ccccc23)n1	KB-V1 cytotox 10µM, MCF10A rereplic inconclusive, KB-3-1 cytotox inconclusive
Cc1ccc(S(=O)(=O)Nc2ccccc2CNc2ncc(Br)cc2Br)cc1	KB-V1 cytotox 2.9µM, PINK1 expr mod inconclusive, KB-3-1 cytotox inconclusive, SW480 rereplic inconclusive
CC(=O)NC(CCC(=O)O)C(=O)O (stereo not drawn)	MCF10A rereplic inconclusive, SW480 rereplic inconclusive
c1ccc(OCCCCn2cnc3ccccc32)cc1	none
COc1ccc(S(=O)(=O)N(C)C[C@H]2Oc3ncc(C#CC4(O)CCCC4)cc3C(=O)N([C@@H](C)CO)C[C@@H]2C)cc1	none (no result: MCF10A rereplic, SW480 rereplic)
CC(=O)N(C(C)=O)N1C(=O)c2cccc3c(N4CCOCC4)ccc(c23)C1=O	SW480 rereplic inconclusive
CC(C)CN(CC(C)C)S(=O)(=O)c1ccc(C(=O)Nc2sc3c(c2C(N)=O)CC(C)(C)NC3(C)C)cc1	none (no result: MCF10A rereplic, SW480 rereplic)
CCOC(=O)/C(=C\c1ccc(Cl)cc1)c1nc2sc(C)c(C)c2c(=O)[nH]1	KB-V1 cytotox inconclusive, MCF10A rereplic 5.17µM, KB-3-1 cytotox inconclusive, SW480 rereplic inconclusive
CCN1CCCC1CNCC(O)COc1ccc(C(C)(C)C)cc1C (stereo not drawn)	MCF10A rereplic 9.2µM, SW480 rereplic inconclusive
CCOC(=O)N1CCN(Cc2nc(-c3ccc(OC)cc3)no2)CC1	KB-V1 cytotox 8.2µM
CC1CCN(S(=O)(=O)c2ccc3nc(Nc4cccc(F)c4)ccc3c2)CC1	KB-V1 cytotox inconclusive, PINK1 expr mod 15.8µM, KB-3-1 cytotox inconclusive (no result: MCF10A rereplic, SW480 rereplic)
CCOc1ccc(OCC(O)CNC2CCN(Cc3ccccc3)CC2)cc1 (stereo not drawn)	KB-V1 cytotox 16µM, MCF10A rereplic inconclusive, KB-3-1 cytotox inconclusive, SW480 rereplic inconclusive
COc1ccc(C(=O)NCCn2cc(SCC(=O)NCC3CCCO3)c3ccccc32)cc1 (stereo not drawn)	MCF10A rereplic inconclusive
Cc1ccccc1Cn1cc(NC(=O)CSc2nc3c(c(C(F)(F)F)n2)CCc2ccccc2-3)cn1	none
O=C(CN(c1ccc(Cl)cc1)S(=O)(=O)c1ccc(Cl)c([N+](=O)[O-])c1)NCCc1ccc(F)cc1	MCF10A rereplic 3.7µM
CC(C)c1ccc(OCC(=O)NC2CC(C)(C)NC(C)(C)C2)c(Br)c1	KB-3-1 cytotox inconclusive
CC(c1ccc(N(C)C)cc1)c1ccnc2ccccc12 (stereo not drawn)	KB-3-1 cytotox inconclusive (no result: PINK1 expr mod, MCF10A rereplic, SW480 rereplic)
O=C(Cc1ccccc1)N(Cc1cccnc1)c1nc2c(F)cc(F)cc2s1	KB-V1 cytotox inconclusive (no result: MCF10A rereplic, SW480 rereplic)
CC(=O)c1ccc(N2CCN(S(=O)(=O)c3cc(-c4onc(C)c4C)ccc3C)CC2)cc1	none (no result: KB-V1 cytotox, MCF10A rereplic, KB-3-1 cytotox, SW480 rereplic)
C=CCn1c(C)cc(C(=O)COC(=O)c2ccc(N)c([N+](=O)[O-])c2)c1C	none
Cc1cccc(C)c1NC(=O)COC(=O)C1Cc2ccccc2CN1C(=O)c1ccccc1 (stereo not drawn)	KB-V1 cytotox 8.2µM
CN(Cc1ccccc1)C(=O)CSc1nc2c(c(C(F)(F)F)n1)CCc1ccccc1-2	KB-V1 cytotox inconclusive, KB-3-1 cytotox 18.4µM
NC(=O)C1CCN(C2=C(Cl)C(=O)c3ccccc3C2=O)CC1	KB-V1 cytotox inconclusive, MCF10A rereplic 13µM, KB-3-1 cytotox inconclusive, SW480 rereplic inconclusive
Cc1cc(NC(=O)c2noc3c2CCCC3)nn1Cc1ccc(Cl)cc1	KB-V1 cytotox 18.4µM, KB-3-1 cytotox inconclusive
Clc1ccc(-c2csc(=Nc3ccccc3)n2Cc2ccc3c(c2)OCO3)cc1	none (no result: MCF10A rereplic, SW480 rereplic)
CCOc1ccccc1C=C1SC(=S)NC1=O	PINK1 expr mod inconclusive, MCF10A rereplic 18µM
CCOC(=O)c1sc(NC(=O)Nc2cccc(Cl)c2)cc1C	KB-V1 cytotox 13µM, PINK1 expr mod inconclusive, MCF10A rereplic inconclusive, KB-3-1 cytotox inconclusive
Cc1c(Cc2ccccc2)sc(/N=C/c2ccc3ccccc3c2)c1C(N)=O	KB-V1 cytotox 0.92µM, MCF10A rereplic 2.9µM, KB-3-1 cytotox inconclusive, SW480 rereplic 1.2µM
COc1cc(Cl)ccc1OC1(C)CCN(Cc2ccc3ccccc3c2)C1 (stereo not drawn)	KB-V1 cytotox inconclusive, PINK1 expr mod inconclusive (no result: MCF10A rereplic, SW480 rereplic)
COc1cccc(CNC(=O)c2ccc3c(c2)N(C)C(=O)C2CCCCN32)c1 (stereo not drawn)	none (no result: MCF10A rereplic, SW480 rereplic)
Cc1ccc(Cl)cc1-n1ncc2c(NC3CCCCCC3)ncnc21	KB-V1 cytotox inconclusive, PINK1 expr mod inconclusive, KB-3-1 cytotox 20.6µM (no result: MCF10A rereplic, SW480 rereplic)
